The campaign covered roughly 420,000 compounds. About 50,000 (12%) were called active. Another 26% or so got no clear call; they are omitted. Calls come from the whole dose curve; as a rule, active = well fitted inhibition curve with a large enough effect; inconclusive = small, poorly fitted or top-dose-only effect; inactive = flat fitted curve, though single readings scatter. The entries come from a sample that favours actives as a whole. Entries that show only a call come without a potency.

Consider 63 compounds from PubChem BioAssay AID686979 (National Center for Advancing Translational Sciences (NCATS), 2013).
Potency is the fitted concentration of half-maximal effect.

The test in a line: qHTS for Inhibitors of human tyrosyl-DNA phosphodiesterase 1 (TDP1): qHTS in cells in presence of CPT. Note: nearly all actives have a fitted effect of over 55% in size. The note with it: chicken DT40 Tdp1-/-;hTDP1 cells + 20 nM CPT, ATP luminescence, 48 h; series mostly up to 46.2 µM. Summed up:
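Cell growth measured by CellTiter-Glo luminescence after a minimum 48 h, 37 C compound exposure with 20 nM CPT in Tdp1-knockout DT40 cells stably expressing hTDP1, seeded 400/well; qHTS titration format.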
(qHTS replaces the single test concentration by a dilution series.)
Turning to `COc1ccc(NC(=O)CN(C)C(=O)c2ccc(COc3ccccc3)o2)cc1`, the Potency entry was “inactive”.

Consider `COc1ccc(/C(=N\O)c2nccc3cc(OC)c(OC)cc23)cc1OC`, for which the Potency result was “inactive”.

With `Cc1ccc(N(C(=O)CNC(=O)c2ccco2)C(C(=O)NC2CCCC2)c2ccncc2)cc1` (stereo not drawn), the Potency entry was “inactive”.

On to `COCCN(CCOC)S(=O)(=O)c1ccc(C(=O)Nc2nc3c(s2)CCc2ccccc2-3)cc1`, for which the Potency was 9.2 µM (active).

In the case of `CCOC(=O)c1cnc2[nH]c3ccccc3n2c1=O`, the Potency result was “inactive”.

As to `Cc1[nH]c2ccccc2c1C(=O)C(C)Sc1nnc(C2CC2)o1` (stereo not drawn), the Potency result was “inactive”.

In the case of `CC(C)[C@@H]1NC(=O)[C@H](Cc2ccccc2)NC(=O)[C@@H](CC(=O)O)NC(=O)CNC(=O)[C@H](CCCNC(=N)N)NC1=O`, the Potency entry is “inactive”.

In the case of `COc1cc(OC)cc(C(=O)NNC(=O)CCOc2ccccc2OC)c1`, the Potency entry was “inactive”.

For `COc1cc(Cl)c(S(=O)(=O)N2CCN(Cc3ccc4c(c3)OCO4)CC2)cc1Cl`, the Potency result was “inactive”.

As to `COC(=O)c1ccc(/C=N/OCC(=O)Nc2cc(F)ccc2F)cc1`, the Potency result was “inactive”.

Take `COc1ccccc1/C=N/N1CCN(Cc2ccccc2Cl)CC1`: the Potency result is “inactive”.

For `CS(=O)(=O)N1CCC(C(=O)N2CCN(c3ccccc3)CC2)CC1`, the Potency entry is “inactive”.

With `Cc1nn(C)c(Oc2ccc(Cl)cc2)c1C=O`, the Potency entry is “inactive”.

With `CN1C(=O)CC(c2ccccc2)C1=O` (stereo not drawn), the Potency result was “inactive”.

Regarding `CC(C)(C)C1CCc2c(sc(NC(=O)c3ccccc3F)c2C(=O)N2CCCCC2)C1` (stereo not drawn), the Potency is 16.4 µM (active).

Consider `COc1ccc(N2CC(C(=O)NCCN3C(=O)S/C(=C\c4cccnc4)C3=O)CC2=O)c(OC)c1` (stereo not drawn), for which the Potency result was “inactive”.

Turning to `N#Cc1nc(COc2ccc(-c3ccccc3)cc2)oc1NCc1cccnc1`, the Potency was 6.51 µM (active).

For the compound `O=c1c2cc(-c3ccccc3)sc2nc2n1N=C(c1cccs1)CS2`, the Potency was 16.4 µM (active).

On to `Cc1ccc2oc3c(c(=O)c2c1)C(c1ccc(O)cc1)N(Cc1ccc2c(c1)OCO2)C3=O` (stereo not drawn), for which the Potency is 14.6 µM (active).

On to `CNC(=S)Nc1ccc([N+](=O)[O-])cc1`, for which the Potency entry is “inactive”.

As to `O=S1(=O)CCC(NC(=S)SCc2ccccc2Br)C1` (stereo not drawn), the Potency is 8.2 µM (active).

For `CSc1nc2ccccc2c(=O)n1Cc1ccc(F)cc1`, the Potency entry was “inactive”.

As for `Cc1nc2ccc(NC(=O)C3CCCCC3)cc2s1`, the Potency entry is “inactive”.

For the compound `CC(=O)c1sc(N2C(=O)c3oc4ccccc4c(=O)c3C2c2ccc(C)cc2)nc1C` (stereo not drawn), the Potency entry is “inactive”.

`CC1CCN(CCCNC(=O)CN2C(=O)CSc3ccc(S(=O)(=O)N4CCCCC4)cc32)CC1`: the Potency result was “inactive”.

As for `O=S1(=O)CC(N2CCN(Cc3ccccc3F)CC2)CN1Cc1cn(Cc2ccccc2)nn1` (stereo not drawn), the Potency result is “inactive”.

For `CCOc1ccc(NC(=O)c2c(NC(=O)Cc3ccccc3)sc3c2CCCCC3)cc1`, the Potency is 18.4 µM (active).

In the case of `COc1ccc(C(=O)OCC(=O)Nc2cccc(C(C)=O)c2)cc1OC`, the Potency result is “inactive”.

As to `CN(C)CCNC(=O)c1ccc(Cl)c2cc3ccccc3nc12`, the Potency is 0.164 µM (active).

Consider `CC(=O)c1ccc(S(=O)(=O)N(C)CCCC(=O)N(C)Cc2ccccc2F)cc1`, for which the Potency entry was “inactive”.

As for `CCOC(=O)c1nnn(-c2nonc2-n2cccc2)c1CN1CCC(C(=O)OCC)CC1`, the Potency was 18.4 µM (active).

Turning to `COc1ccc(OCCCC(=O)NCCc2ccccc2)cc1`, the Potency result is “inactive”.

For `COc1ccc(OCC(=O)N2CCOCC2)cc1`, the Potency entry was “inactive”.

Consider `COc1ccccc1CNc1ncncc1-c1cccc(NS(C)(=O)=O)c1`, for which the Potency entry was “inactive”.

As for `Cc1ccn2c(=O)c(NC(=O)c3cccc4ccccc34)c(C)nc2c1`, the Potency result is “inactive”.

For `CC1=C(c2ccc(F)cc2)S(=O)(=O)N=C1N1CCC(C(=O)NCCc2ccccc2C)CC1`, the Potency entry was “inactive”.

Consider `CC(=O)N1CCCc2ccc(NS(=O)(=O)c3ccc(F)cc3F)cc21`, for which the Potency entry is “inactive”.

Turning to `O=C(COC(=O)c1ccc(Br)o1)NC12CC3CC(CC(C3)C1)C2`, the Potency result was “inactive”.

Turning to `C1CC1Cc1noc(CN2CCN(CC3CC3)CC2)n1`, the Potency entry was “inactive”.

In the case of `CSc1nc2ccccc2cc1/C=C(\C#N)c1ccc(Cl)cc1Cl`, the Potency result is “inactive”.

As for `Cc1cc(O)ccc1NC1=CC(=O)CC(C)(C)C1`, the Potency entry is “inactive”.

`CCCC(=O)N1CCC1(C)C(=O)Nc1ccc(-n2cncn2)cc1` (stereo not drawn): the Potency result is “inactive”.

Regarding `O=[N+]([O-])c1ccc(C=Nc2ccc(Cl)cc2Cl)s1`, the Potency is 6.51 µM (active).

For the compound `COc1cc2c(cc1OC)C(=O)NCC(C)(C)O2`, the Potency result is “inactive”.

As for `CCOC(=O)CSc1nc2c(c(=O)n(C)c(=O)n2C)n1Cc1ccccc1F`, the Potency result is “inactive”.

Take `O=C(NC(=S)N1CCCCC1c1cccnc1)c1ccccc1` (stereo not drawn): the Potency entry is “inactive”.

On to `CCn1ccnc1CNC(=O)CC1C(=O)NCCN1Cc1ccc(F)cc1Cl` (stereo not drawn), for which the Potency result is “inactive”.

For `CCCCCn1c(=O)[nH]c2cc(C(=O)NCCCN3CCCCC3C)ccc2c1=O` (stereo not drawn), the Potency entry was “inactive”.

Take `COc1ccccc1CCNC(=O)CN1C(=O)NC2(CCCC2)C1=O`: the Potency entry was “inactive”.

Turning to `O=C1CCC(C(=O)OCC(=O)Nc2ccc(OC(F)F)cc2)=NN1`, the Potency result is “inactive”.

Consider `Cc1ccc(C(=O)OCC(=O)N2CCCCCC2)cc1S(=O)(=O)N1CCOCC1`, for which the Potency result is “inactive”.

Regarding `CCOc1ccc(/C(O)=C2\C(=O)C(=O)N(c3ccc(OC)cc3)C2c2ccccc2[N+](=O)[O-])cc1` (stereo not drawn), the Potency result was “inactive”.

As to `C=CCOc1ccc(Cl)cc1CNCCCN1CCOCC1`, the Potency result is “inactive”.

As for `NC1=NC(c2ccc([N+](=O)[O-])cc2)N(c2ccc(F)cc2)C(N)=N1` (stereo not drawn), the Potency result is “inactive”.

With `CCc1ccc(N(C(=O)c2csnn2)C(C(=O)NC2CCCCC2)c2ccncc2)cc1` (stereo not drawn), the Potency result is “inactive”.

With `CCc1nnc(SCc2nc(-c3cccc(C)c3)oc2C)c2cc3sc(C)cc3n12`, the Potency entry is “inactive”.

In the case of `CCOC(=O)C1CCN(Cc2c(C(=O)N3CCOCC3)nc3c(C)cccn23)CC1`, the Potency result is “inactive”.

Regarding `CSc1nc(-c2ccccc2)nc(C(Cl)Cl)n1`, the Potency was 1.16 µM (active).

As for `CCOC(=O)C1=C(c2ccccc2)NC(=O)NC1c1cc(OC)c(OC)cc1OC` (stereo not drawn), the Potency entry is “inactive”.

Regarding `COC(=O)N/N=C/c1c[n+]([O-])c2ccccc2[n+]1[O-]`, the Potency entry was “inactive”.

In the case of `CCS(=O)(=O)N1CCC(n2c(C)nc3cccnc32)CC1`, the Potency result was “inactive”.

Regarding `COc1ccccc1CNC(=O)COC(=O)c1sc(C)nc1C`, the Potency entry was “inactive”.

For `O=C(NCC(O)c1ccc([N+](=O)[O-])cc1)C1CCCCC1` (stereo not drawn), the Potency entry is “inactive”.
